This note sets out measurements from PubChem BioAssay (NCATS).

Molecules are shown by their SMILES. Records with an inconclusive call do not appear. Entries that show only a call come without a potency. Activity calls are given as the source filed them. The call rests on the fitted dose curve; in most records, active means well fitted inhibition curve with a large enough effect; inconclusive means small, poorly fitted or top-dose-only effect; inactive means flat fitted curve, though single readings scatter.
Potency means the concentration at half of the fitted maximal effect.

The nature of the experiment: Cytometry Cell-Based qHTS for Inhibitors of the mTORC1 Signaling Pathway in MEF cells (AID 2668). The following applies: mTORC1 pathway readout; series mostly up to 38.3 µM. An excerpt: NIH Molecular Libraries Probe Production Centers Network [MLPCN]
NIH Chemical Genomics Center [NCGC]
Assay Submitter (PI): Blenis, John; Hoffman, Greg; Harvard University
NCGC Assay Overview: The mammalian target of rapamycin (mTOR) is an intracellular serine/threonine kinase Aberrant regulation of mTOR signaling plays a causative role in a number of human diseases, including cancer, benign tumors such as lymphangioleiomyomatosis (LAM) and Tuberous Sclerosis Complex (TSC), and metabolic diseases such as diabetes and obesity. This project aims to identify inhibitors of ribosomal protein S6 (rpS6) phosphorylation. The phosphorylation of rpS6 is a key event downstream of mTOR activation. The assay uses a phospho-specific antibody of phospho-rpS6 to detect inhibitors of mTOR activation. Mutations in the Tsc1 and Tsc2 genes are the underlying genetic lesions responsible for TSC, causing constitutive activation of the mTORC1 pathway and leading to profound effects on cell metabolism. Aberrant metabolism in cancer has recently received significant attention as a target to develop therapeutic agents in the treatment of cancer.1 As Tsc2-/- cells have lost the ability to respond to energy and growth factor deprivation, these cells are unable to properly down regulate cellular biosynthetic processes in response to metabolic stress, and are thus extremely sensitive to glucose deprivation-induced death.2 A central goal of this project is to explore the unique cell survival and metabolic properties of cells with Tsc1 or Tsc2 by screening for compounds that selectively target the Tsc2-/- MEFs by screening both Tsc2-/- and WT MEF cell lines. We hope to better understand these aspects of TSC physiology in order to exploit them for therapeutic benefit.
NCGC Acumen Assay Protocol:
For quantitative high throughput analysis of mTORC1 signaling, we developed a cell-based assay for immuno-fluorescence based detection of rpS6 phosphorylation on the Acumen Explorer that will be used a platform for the primary small molecule screen. Mouse embryonic fibroblasts (MEFs) are cultured in 1536-well plates using DMEM + 10% FBS. Twenty-four hrs after plating, test compounds (solubilized in DMSO) are delivered and incubated with the cells for 24 hrs at 37 degree Celsius. Following the incubation, media with compound is aspirated and the cells are fixed in 4% paraformaldehyde (PFA) containing PBS + 0.2% TX-100. Next, PFA is aspirated, cells are washed two times with PBS plus 0.2% TX-100 and the cells are blocked for 1 hr at room temperature (blocking buffer: LiCOR Blocking Buffer plus 0.2% TX-100). This is followed by aspiration and staining with Alexa-488 conjugated-phospho-rpS6 Ser235/236 antibody for 2 hours at room temperature (Cell Signaling Technology # 4803, 1:50 dilution in blocking buffer). Cells are washed two times with PBS plus 0.2% TX-100, and stained with 10 uM propidium iodide (PI) for 20-25 minutes for cell number measurement (1:500 dilution of Hoescht staining is also added for IN Cell imaging). The plates are scanned on the Acumen Explorer laser scanning instrument (TTP Labtech) using the 488nm laser for simultaneous excitation of the Alexa-488 and PI. The fluorescence emission from the Alexa-488 conjugated rpS6 phospho-235/236 antibody staining is selected using a […] band pass filter. Fluorescence emission from the PI stain is selected using a 575-640 nm band pass filter. The normalized phospho-S6 staining is calculated as the ratio of the integrated Alexa 488 intensity divided by the integrated PI intensity for the single concentration rapamycin control (7.5 nM) and DMSO columns. […] Inhibition of the pathway is defined based on the normalized phospho-S6 intensity in rapamycin treated cells. […]
In general terms: In qHTS, concentration-response curves come from the screen itself.
Turning to `Nc1nc(N)c2nc(CNc3ccc(C(=O)NC(CCC(=O)O)C(=O)O)cc3)cnc2n1` (stereo unspecified), the Potency entry was “inactive”. With `N[C@@H](Cc1ccc(O)c(O)c1)C(=O)O`, the Potency result is “inactive”. For `CC(C)NCC(O)c1ccc(NS(C)(=O)=O)cc1` (stereo unspecified), the Potency entry is “inactive”.

Consider `CC1CC2C3CCC4=CC(=O)C=C[C@]4(C)[C@@]3(F)[C@@H](O)C[C@]2(C)[C@@]1(O)C(=O)CO` (stereo partly specified), for which the Potency entry is “inactive”.

Consider `CCN(CC)CCn1c(=O)c(Cc2ccc(OC)cc2)nc2ccccc21`, for which the Potency result is “inactive”.

As to `CCN(CC)CC#CCOC(=O)C(O)(c1ccccc1)C1CCCCC1` (stereo unspecified), the Potency result was “inactive”.

As to `CCCCS(=N)(=O)CCC(N)C(=O)O` (stereo unspecified), the Potency entry is “inactive”. Take `COc1cc2nc(N3CCCN(C)CC3)nc(NC3CCN(Cc4ccccc4)CC3)c2cc1OC`: the Potency was 6.56 µM (active). Take `CC1=C(C(=O)O)N2C(=O)[C@@H](NC(=O)C(N)c3ccccc3)[C@H]2SC1` (stereo partly specified): the Potency entry was “inactive”.

For the compound `NC(=O)c1cccc(N)c1`, the Potency result was “inactive”. On to `OCc1ccc(-c2nn(Cc3ccccc3)c3ccccc23)o1`, for which the Potency entry was “inactive”. For `O=C(O)C1CCCN(CCC=C(c2ccccc2)c2ccccc2)C1` (stereo unspecified), the Potency entry is “inactive”. Take `COc1cc2ncnc(Nc3cccc(Cl)c3)c2cc1OC`: the Potency result was “inactive”.

As for `CC(=O)[C@H]1CC[C@H]2[C@@H]3CCC4=CC(=O)CC[C@]4(C)[C@H]3CC[C@]12C`, the Potency result was “inactive”. For `NC(=O)c1ccc2[nH]ccc2c1`, the Potency result was “inactive”. Turning to `CCN1CCCC1CNC(=O)c1cc(S(N)(=O)=O)ccc1OC` (stereo unspecified), the Potency result is “inactive”.
